Reference: PubChem BioAssay (Tox21)
Records with an inconclusive call do not appear. Activity calls are given as the source filed them. Unless noted, calls follow the shape of the dose curve; as a rule, active = well fitted curve in the direction sought with a large enough effect in the repeat runs; inconclusive = weak or mixed curves; inactive = no such curve, though single readings can be large; an effect the other way counts as inactive or inconclusive.

Assays:
[1] = A CellTox Green Cytotoxicity Assay to monitor cytotoxicity in HepG2 cells - 8 hour (AID 1224890); also: nearly all actives have a fitted effect of over 45% in size
Procedure, shortened: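 HepG2, 600 cells/well premixed w/ CellTox Green; 5 h settle, 37 C/5% CO2; pintool cpd add (DMSO); 37 C, 40 h; fluorescence read at 0, 8, 16, 24, 32, 40 h.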

[2] = qHTS assay to identify small molecule antagonists of the estrogen receptor alpha (ER-alpha) signaling pathway using the BG1 cell line in the presence of 0.1 nM 17-beta-estradiol - cell viability counter screen (AID 1259241); also: nearly all actives have a fitted effect of over 40% in size
Procedure, shortened: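 VM7Luc4E2 cells (endogenous ER-alpha, 4×ERE-luciferase), hormone-starved 5 days in charcoal-stripped FBS, were treated with compounds plus 0.1 nM 17beta-estradiol for 22 hr at 37C; viability read in same wells as CellTiter-Fluor live-cell protease fluorescence.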

[3] = target: Estrogen receptor (Homo sapiens) (UniProt P03372); experiment: qHTS assay to identify small molecule antagonists of the estrogen receptor alpha (ER-alpha) signaling pathway using the BG1 cell line in the presence of 0.1 nM 17-beta-estradiol (AID 1259244); also: nearly all actives have a fitted effect of over 50% in size
Procedure, shortened: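 Luminescence after ONE-Glo (30 min, room temperature) measured ERE-luciferase activity in VM7Luc4E2 cells treated 22 h with compound and 0.1 nM final 17beta-estradiol as stimulator.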

[4] = qHTS assay to identify small molecule phospholipidosis (PLD) inducers (AID 1259344; active = well fitted curve in the direction sought with a large enough effect; an effect the other way counts as inactive or inconclusive)
Procedure, shortened: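 Image-based: LipidTOX Red pit count/intensity per well and per cell; HepG2, 24 h compound at 37 C, PFA fixation, Hoechst counterstain.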

[5] = qHTS assay to identify small molecule HDAC inhibitors (AID 1259364);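 also: wild-type HCT-116 cells with endogenous class I/II HDAC activity; top concentration of the series differs between compounds; nearly all actives have a fitted effect of over 45% in size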
Procedure, shortened: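 HCT-116 (wild type), 1,500 cells/well, overnight; compound 2 hr 37C 5% CO2; HDAC-Glo I/II reagent 30 min RT; luminescence readout.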

[6] = qHTS assay to identify small molecule HDAC inhibitors - cell viability counter screen (AID 1259365); also: series mostly up to about 92 µM; nearly all actives have a fitted effect of over 50% in size
Procedure, shortened: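 Wild-type HCT-116 cells were seeded at 1,500 per well, incubated overnight at 37 C, then exposed to compounds in DMSO for 2hr. Viability was read by CellTiter-Glo luminescence after 30min at room temperature.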

[7] = qHTS assay to identify small molecule agonists of the sonic hedgehog signaling (Shh) pathway - cell viability counter screen (AID 1259366); also: nearly all actives have a fitted effect of over 50% in size
Procedure, shortened: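 NIH/3T3-derived 3T3 Gli1-Luc cells (stable Gli1-responsive firefly luciferase reporter) were seeded, rested 4 hr at 37 C/5% CO2, then exposed to compounds in DMSO for 24 hr; viability was read by CellTiter-Fluor fluorescence in the same wells.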

[8] = qHTS assay to identify small molecule antagonists of the sonic hedgehog signaling (Shh) pathway - cell viability counter screen (AID 1259367); also: nearly all actives have a fitted effect of over 55% in size
Procedure, shortened: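 Tox21 library chemicals were tested on a Gli1-Luc NIH/3T3 clone (2,000 cells/well) stimulated by conditioned medium; viability was quantified as fluorescence from CellTiter-Fluor reagent added at 23 hr.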

[9] = qHTS assay to identify small molecule agonists of the sonic hedgehog signaling (Shh) pathway (AID 1259368; calls by dose curve; also: series mostly up to about 92 µM; nearly all actives have a fitted effect of over 15% in size)
Procedure, shortened: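 Read-out: firefly luciferase luminescence from a Gli1 response element reporter stably integrated in NIH/3T3-derived 3T3Gli1-Luc cells, measured 30 min at room temperature after reagent addition. Compound exposure lasted 24 hr at 37 C, 5% CO2.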

[10] = qHTS assay to identify small molecule antagonists of the sonic hedgehog signaling (Shh) pathway (AID 1259369; calls by dose curve; also: nearly all actives have a fitted effect of over 45% in size)
Procedure, shortened: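 Luminescence readout: firefly Luc under Gli1 response element in 3T3Gli1-Luc cells (NIH/3T3 clone). Antagonist mode, stimulation by conditioned medium; compound exposure 24hr at 37 C, 5% CO2.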

[11] = target: Estrogen receptor beta (Homo sapiens) (UniProt Q92731); experiment: qHTS assay to identify small molecule agonists of the estrogen receptor beta (ER-beta) signaling pathway (AID 1259377; active = well fitted activation curve with a large enough effect in the signal ratio in the repeat runs, not every such curve was filed as active; the % refers to the signal ratio)
Procedure, shortened: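 ER-beta-UAS-bla HEK293T (GripTite) cells carrying a UAS-driven beta-lactamase reporter, in medium with 2% charcoal-stripped FBS, were exposed to compounds for 16 hr at 37C; LiveBLAzer B/G FRET substrate was then added and fluorescence read after 2 hours at room temperature.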

[12] = target: Estrogen receptor beta (Homo sapiens) (UniProt Q92731); experiment: qHTS assay to identify small molecule antagonists of the estrogen receptor beta (ER-beta) signaling pathway (AID 1259378; active = well fitted inhibition curve with a large enough effect in the signal ratio in the repeat runs, not every such curve was filed as active; the % refers to the signal ratio)
Procedure, shortened: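 ER-beta-UAS-bla HEK293T cells in 2% charcoal-stripped FBS medium treated with compound plus 1nM final 17-beta-estradiol for 16 hr at 37C. Beta-lactamase reporter read by FRET substrate fluorescence after 2 hours at room temperature.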

[13] = qHTS assay to identify small molecule agonists of the androgen receptor (AR) signaling pathway in the presence of an antagonist - cell viability counter screen (AID 1259379);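 also: MDA-kb2 human breast cancer cells carrying an MMTV luciferase reporter; series mostly up to about 92 µM; nearly all actives have a fitted effect of over 25% in size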
Procedure, shortened: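 Viability counter screen: CellTiter-Fluor fluorescence, measured in the same wells as the luciferase read-out. MDA-kb2 cells, 3,000/well, with nilutamide at 3.0uM final and compounds at 15 concentrations, 16 hr at 37C, 0% CO2.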

[14] = qHTS assay to identify small molecule agonists of the estrogen receptor beta (ER-beta) signaling pathway - cell viability counter screen (AID 1259380); also: nearly all actives have a fitted effect of over 30% in size
Procedure, shortened: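 Luminescence read-out (CellTiter-Glo, 30 min, room temp) taken in the same wells as the beta-lactamase reporter assay; ER-beta-UAS-bla HEK293T cells exposed to DMSO-dissolved compounds for 16 hr at 37C in 2% charcoal-stripped FBS medium.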

[15] = qHTS assay to identify small molecule antagonists of the estrogen receptor beta (ER-beta) signaling pathway - cell viability counter screen (AID 1259382); also: series mostly up to about 92 µM; nearly all actives have a fitted effect of over 55% in size
Procedure, shortened: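 Luminescent ATP read-out (CellTiter-Glo, 30 min, RT) taken in the same wells as the bla reporter assay. HEK293T ER-beta-UAS-bla cells in 2% charcoal-stripped FBS were exposed to compounds with 1nM E2 for 16 hr at 37C.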

[16] = target: Estrogen receptor (Homo sapiens) (UniProt P03372); experiment: qHTS assay to identify small molecule agonists of the estrogen receptor alpha (ER-alpha) signaling pathway in the presence of an antagonist (AID 1259383; calls by dose curve; also: top concentration of the series differs between compounds; nearly all actives have a fitted effect of over 15% in size)
Procedure, shortened: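 Luciferase luminescence (ONE-Glo, 30min at room temperature) measured in VM7Luc4E2 cells after 22hr compound exposure at 15 concentrations, with 10.0nM ICI-182,780 final present; cells express endogenous ER-alpha and carry four EREs upstream of luciferase.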

[17] = qHTS assay to identify small molecule agonists or antagonists of the thyroid stimulating hormone receptor (TSHR) signaling pathway - wild type cell line counter screen (AID 1259384; calls by dose curve)
Procedure, shortened: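 Wild-type Hek293 cells, 800/well, 18 h at 37C, then compound with Ro20-1724 for 30 min RT. cAMP by HTRF (cAMP-d2/anti-cAMP cryptate), 1 h RT, fluorescence read. 15 concentrations, triplicates.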

[18] = target: Androgen receptor (Homo sapiens) (UniProt P10275); experiment: qHTS assay to identify small molecule antagonists of the androgen receptor (AR) signaling pathway using the MDA cell line in the presence of 0.5 nM R1881 (AID 1259243); also: nearly all actives have a fitted effect of over 50% in size
Procedure, shortened: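 MDA-kb2, MMTV-luc (AR/GR elements); 3,000 cells/well; cpd + 0.5 nM R1881 final; 16 hr 37C, 0% CO2; ONE-Glo 30 min RT; luminescence.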

[19] = target: Androgen receptor (Homo sapiens) (UniProt P10275); experiment: qHTS assay to identify small molecule agonists of the androgen receptor (AR) signaling pathway in the presence of an antagonist (AID 1259381; calls by dose curve; also: nearly all actives have a fitted effect of over 15% in size)
Procedure, shortened: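 Luciferase read-out (ONE-Glo, 30min room temperature) in MDA-kb2 MMTV-reporter cells; agonist mode run in presence of AR antagonist nilutamide, 3.0uM final. Compounds tested as 15-point series, 16hr exposure at 37C, 0% CO2.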

[20] = qHTS assay to identify small molecule antagonists of the androgen receptor (AR) signaling pathway using the MDA cell line in the presence of 0.5 nM R1881 - cell viability counter screen (AID 1259242); also: nearly all actives have a fitted effect of over 45% in size
Procedure, shortened: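 Live-cell protease fluorescence, CellTiter-Fluor, 30 min at 37C. Cells: MDA-kb2, 3,000/well, preincubated 5 hr. Compounds plus 0.5 nM R1881 final, 16 hr, 37C, 0% CO2.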
% is scaled to controls: 0 for no effect and ±100 for the full control effect.

Estrogen receptor (Homo sapiens), sequence (P03372 whole entry, looked up): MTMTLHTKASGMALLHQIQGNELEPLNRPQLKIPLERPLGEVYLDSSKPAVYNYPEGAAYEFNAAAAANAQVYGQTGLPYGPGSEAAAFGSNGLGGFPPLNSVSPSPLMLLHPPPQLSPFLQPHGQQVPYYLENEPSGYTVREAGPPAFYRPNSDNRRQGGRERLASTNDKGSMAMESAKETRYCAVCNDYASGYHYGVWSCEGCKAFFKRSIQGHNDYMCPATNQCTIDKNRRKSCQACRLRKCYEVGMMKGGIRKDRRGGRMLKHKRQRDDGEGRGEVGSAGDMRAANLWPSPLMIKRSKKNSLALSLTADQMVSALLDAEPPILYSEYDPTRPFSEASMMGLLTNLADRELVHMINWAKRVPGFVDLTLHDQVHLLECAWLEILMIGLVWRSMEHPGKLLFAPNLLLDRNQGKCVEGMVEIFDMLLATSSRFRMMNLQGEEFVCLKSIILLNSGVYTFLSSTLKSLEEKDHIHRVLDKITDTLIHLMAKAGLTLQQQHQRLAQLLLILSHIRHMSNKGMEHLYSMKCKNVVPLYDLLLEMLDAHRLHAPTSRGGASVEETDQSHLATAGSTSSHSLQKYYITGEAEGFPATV
Androgen receptor (Homo sapiens), sequence (P10275 whole entry, looked up): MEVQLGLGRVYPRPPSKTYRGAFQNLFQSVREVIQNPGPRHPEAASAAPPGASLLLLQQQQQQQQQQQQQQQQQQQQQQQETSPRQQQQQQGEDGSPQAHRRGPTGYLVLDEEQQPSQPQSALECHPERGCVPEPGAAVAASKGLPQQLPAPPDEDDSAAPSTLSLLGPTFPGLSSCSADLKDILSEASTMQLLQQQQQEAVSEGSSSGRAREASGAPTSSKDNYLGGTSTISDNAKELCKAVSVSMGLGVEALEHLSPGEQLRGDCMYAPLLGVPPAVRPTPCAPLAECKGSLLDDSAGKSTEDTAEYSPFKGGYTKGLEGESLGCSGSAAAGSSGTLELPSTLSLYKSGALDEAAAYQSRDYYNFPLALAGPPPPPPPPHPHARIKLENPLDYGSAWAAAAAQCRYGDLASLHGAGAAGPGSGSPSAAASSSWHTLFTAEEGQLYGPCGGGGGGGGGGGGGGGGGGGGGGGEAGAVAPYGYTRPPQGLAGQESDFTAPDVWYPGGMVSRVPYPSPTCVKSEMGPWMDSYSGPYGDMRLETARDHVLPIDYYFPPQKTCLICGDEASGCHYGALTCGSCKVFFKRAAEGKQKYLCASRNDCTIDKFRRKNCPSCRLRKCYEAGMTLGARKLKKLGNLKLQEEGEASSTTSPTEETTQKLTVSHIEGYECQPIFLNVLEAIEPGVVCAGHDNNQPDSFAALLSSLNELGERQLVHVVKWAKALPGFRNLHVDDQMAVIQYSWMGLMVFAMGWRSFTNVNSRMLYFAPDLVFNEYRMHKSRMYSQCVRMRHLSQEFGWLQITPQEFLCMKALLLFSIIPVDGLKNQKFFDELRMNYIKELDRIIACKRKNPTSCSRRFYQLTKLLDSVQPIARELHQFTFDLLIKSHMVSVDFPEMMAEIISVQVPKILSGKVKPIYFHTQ
Estrogen receptor beta (Homo sapiens), sequence (Q92731 whole entry, looked up): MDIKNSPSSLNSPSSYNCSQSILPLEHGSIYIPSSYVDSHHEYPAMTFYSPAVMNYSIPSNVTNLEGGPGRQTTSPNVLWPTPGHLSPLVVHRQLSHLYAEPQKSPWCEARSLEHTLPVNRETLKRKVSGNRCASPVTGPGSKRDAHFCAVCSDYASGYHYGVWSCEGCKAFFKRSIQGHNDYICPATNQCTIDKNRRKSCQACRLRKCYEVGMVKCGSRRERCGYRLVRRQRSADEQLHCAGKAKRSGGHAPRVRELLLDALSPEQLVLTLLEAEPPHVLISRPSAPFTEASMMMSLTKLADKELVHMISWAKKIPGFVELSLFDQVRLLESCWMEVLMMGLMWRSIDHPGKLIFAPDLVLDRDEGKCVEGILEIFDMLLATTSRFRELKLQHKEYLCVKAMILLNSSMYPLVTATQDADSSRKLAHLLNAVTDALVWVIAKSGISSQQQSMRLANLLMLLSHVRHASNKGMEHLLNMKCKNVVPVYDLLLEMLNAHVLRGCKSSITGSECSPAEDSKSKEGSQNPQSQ

C[C@@H](O)[C@H]1C(=O)N2C(C(=O)O)=C(S[C@@H]3CN[C@H](CNS(N)(=O)=O)C3)[C@H](C)[C@H]12
inactive: Potency [1] | Potency [2] | Potency [3] | Potency [4] | Potency [5] | outcome [6] | Potency [7] | Potency [8] | Potency [9] | Potency [10] | Potency [11] | Potency [12] | Potency [13] | Potency [14] | Potency [15] | Potency [16] | outcome [17]

CCC[Si](OC)(OC)OC
inactive: Potency [1] | Potency [2] | Potency [18] | Potency [3] | Potency [5] | outcome [6] | Potency [7] | Potency [8] | Potency [9] | Potency [11] | Potency [12] | Potency [13] | Potency [14] | Potency [19] | Potency [15] | Potency [16] | outcome [17]

O=C(O)c1cccnc1Nc1cccc(C(F)(F)F)c1
inactive: Potency [1] | Potency [2] | Potency [4] | Potency [7] | Potency [8] | Potency [9] | Potency [10]

CCC1=C(C)CN(C(=O)NCCc2ccc(S(=O)(=O)NC(=O)NC3CCC(C)CC3)cc2)C1=O (stereo not drawn)
inactive: Potency [1] | Potency [20] | Potency [18] | Potency [3] | Potency [4] | Potency [5] | outcome [6] | Potency [7] | Potency [8] | Potency [9] | Potency [10] | Potency [11] | Potency [13] | Potency [19] | Potency [15] | Potency [16] | outcome [17]

CCCc1ccc(OC)cc1
inactive: Potency [1] | Potency [2] | Potency [18] | Potency [3] | Potency [5] | Potency [7] | Potency [8] | Potency [9] | Potency [10] | Potency [12] | Potency [13] | Potency [14] | Potency [19] | Potency [15] | outcome [17]

OCCc1ccncc1
inactive: Potency [1] | Potency [2] | Potency [3] | Potency [5] | outcome [6] | Potency [7] | Potency [8] | Potency [9] | Potency [10] | Potency [11] | Potency [12] | Potency [13] | Potency [14] | Potency [15] | Potency [16] | outcome [17]

C=Cc1ccc(C=C)cc1
inactive: Potency [1] | Potency [2] | Potency [3] | Potency [5] | outcome [6] | Potency [7] | Potency [8] | Potency [9] | Potency [10] | Potency [11] | Potency [12] | Potency [13] | Potency [14] | Potency [15] | outcome [17]

CO[C@@H]1[C@@H](O[C@@H]2O[C@H](C)[C@@H](O[C@H]3C[C@@](C)(O)[C@@H](O)[C@H](C)O3)[C@H](N(C)C)[C@H]2O)[C@@H](CC=O)C[C@@H](C)[C@@H](O[C@@H]2CC[C@H](N(C)C)[C@@H](C)O2)/C=C/C=C/C[C@@H](C)OC(=O)C[C@H]1OC(C)=O
inactive: Potency [1] | Potency [2] | Potency [20] | Potency [5] | Potency [7] | Potency [8] | Potency [9] | Potency [11] | Potency [12] | Potency [15] | Potency [16]

NC(=O)c1ccccc1
inactive: Potency [1] | Potency [20] | Potency [18] | Potency [3] | Potency [5] | outcome [6] | Potency [7] | Potency [8] | Potency [9] | Potency [10] | Potency [11] | Potency [12] | Potency [13] | Potency [14] | Potency [19] | Potency [15] | outcome [17]

Clc1cccc(C(c2ccc3nc[nH]c3c2)n2ccnc2)c1 (stereo not drawn)
inactive: Potency [1] | Potency [20] | Potency [18] | Potency [3] | Potency [4] | Potency [5] | outcome [6] | Potency [7] | Potency [8] | Potency [9] | Potency [10] | Potency [11] | Potency [12] | Potency [13] | Potency [19] | Potency [15]

COC=O
inactive: activity change, negative = cytotoxicity [2] 7.16% [at 8.39 µM] | viability change, negative = cytotoxic [20] 2.17% [at 8.39 µM] | activity change, negative = inhibition [3] -1.73% [at 8.39 µM] | activity change, negative = inhibition [5] 0.883% [at 8.39 µM] | activity change, negative = cytotoxicity [6] -4.91% [at 8.39 µM] | viability change, negative = cytotoxic [7] 14% [at 8.39 µM] | viability change, negative = cytotoxic [8] 5.98% [at 8.39 µM] | activity change [9] -3.86% [at 8.39 µM, active compounds read high] | activity change, negative = inhibition [10] 0% [at 8.39 µM] | activation [11] 8.91% [at 8.39 µM] | activity, negative = inhibition [12] 1.13% [at 8.39 µM] | activity change, negative = cytotoxicity [15] 10.9% [at 8.39 µM] | activation [16] 1.27% [at 8.39 µM] | cAMP activity change [17] -7.06% [at 8.39 µM]

O=C1OC(=O)C2CC=CCC12 (stereo not drawn)
inactive: Potency [1] | Potency [20] | Potency [3] | Potency [5] | outcome [6] | Potency [7] | Potency [8] | Potency [9] | Potency [10] | Potency [11] | Potency [12] | Potency [13] | Potency [14] | Potency [15] | Potency [16] | outcome [17]
